According to PubChem BioAssay (NCATS):
Inconclusive results are not listed. A number with no mark means an inactive call. The source made the active and inactive calls. Calls come from the whole dose curve; as a rule, active = well fitted inhibition curve with a large enough effect; inconclusive = small, poorly fitted or top-dose-only effect; inactive = flat fitted curve, though single readings scatter.
% is set by controls: 0 for no effect and ±100 for the full control effect; potency is the fitted concentration of half-maximal effect.

These compounds were tested on KB-3-1 (assay: Cytotoxic Profiling of Annotated Libraries Using Quantitative High-Throughput Screening (AID 1296008; note: nearly all actives have a fitted effect of over 60% in size)). Settings: Five cell lines viability, CellTiter-Glo ATP luminescence, 48-72 h; max response: stronger effect = lower value.
From the text: Cell-based phenotypic screening is a commonly used approach to discover biological pathways, novel drug targets, chemical probes and high-quality hit-to-lead molecules. Many hits identified from high-throughput screening campaign are ruled out through a series of follow-up potency, selectivity/specificity, and cytotoxicity assays. Prioritization of molecules with little or no cytotoxicity for a more in-depth downstream evaluation influence the future direction of projects, so cytotoxicity profiling of the screening libraries at early stage is essential for increasing the likelihood of candidate success. […] For the annotated library, we also examined the primary targets and mechanistic pathways regularly associated with cell death. To our knowledge, this is the first study to use high-throughput screening to profile large libraries for cytotoxicity assessment in both normal and cancer cell lines. In summary, the results generated here constitutes a valuable resource for the scientific community and provides insight on identifying cytotoxic compounds with particular mechanisms of action, and prioritizing compounds with suitable cytotoxicity profile for further evaluation.
A pintool (Kalypsys) was used to transfer 23 nL of compound solution to the 1536-well assay plates. After 48 or 72 hr incubation at 37 degree Celsius, 5% CO2 and 95% humidity, 2.5 uL of CellTiter-Glo (Promega) was dispensed into each well using a dispenser (Aspect Automation, St. Paul, MN) with solenoid valves (Lee Valves, Westbrook CT). Plates were left at room temperature for 10 min before imaging the ATP-coupled luminescence using a ViewLux microplate imager (PerkinElmer, Waltham, MA).
Compound `CC(C)CCCCCCc1ccc(O)cc1` has a max response of -10.4%. `Cn1c(=O)c2c(ncn2CCOC(=O)C(C)(C)Oc2ccc(Cl)cc2)n(C)c1=O` gave a max response of -10.9%. In the case of `Cc1ncc[nH]1`, the max response is reported as 3.25%. `Cn1cc(NC(=O)c2cc(NC(=O)c3cc(NC=O)cn3C)cn2C)cc1C(=O)NCCC(=N)N` showed a max response of 2.85%. For `C[C@@H]1O[C@@H](OC[C@H]2O[C@@H](Oc3c(-c4ccc(OCCO)c(OCCO)c4)oc4cc(OCCO)cc(O)c4c3=O)[C@H](O)[C@@H](O)[C@@H]2O)[C@H](O)[C@H](O)[C@H]1O`, the max response was -2.8%. With `CN(C)c1ccc(C(=C2C=CC(=[N+](C)C)C=C2)c2c(O)c(S(=O)(=O)[O-])cc3cc(S(=O)(=O)O)ccc23)cc1` the Potency was 14.6 µM (active). Compound `Cc1ccc(S(=O)(=O)NC(=O)N[C@@H](C)Cc2ccccc2)cc1` has a max response of 4.03%. In the case of `CN[C@@H]1[C@H](O[C@H]2[C@H](O[C@H]3[C@H](O)[C@@H](O)[C@H](N=C(N)N)[C@@H](O)[C@@H]3N=C(N)N)O[C@@H](C)[C@]2(O)C=O)O[C@@H](CO)[C@H](O)[C@H]1O`, the max response is reported as 22.5%. `CCN(CC)CCOC[C@H]1O[C@@H](O)[C@H](OCCN(CC)CC)[C@@H](O)[C@@H]1O` showed a max response of 8.48%. `CC(=O)Nc1c(I)c(C(=O)N[C@H]2C(O)O[C@H](CO)[C@@H](O)[C@@H]2O)c(I)c(N(C)C(C)=O)c1I` (stereo not given in full) was tested, and the max response was -7.33%. `Oc1ccc(/C=C/c2cc(O)cc(O)c2)cc1` gave a max response of 36.2%. `OCC(O)CO` gave a max response of 0.712%. In the case of `O=c1[nH]c(=O)n([C@H]2C[C@H](O)[C@@H](CO)O2)cc1/C=C/Br`, the max response is reported as 1.96%. For `OCCOCCOCCO`, the max response was -12.6%. Work on `CC(C)CCC[C@@H](C)[C@H]1CC(=O)C2=C3CC[C@H]4C[C@@H](O)CC[C@]4(C)[C@H]3CC[C@@]21C` yielded a max response of -6.65%. For `CC(C)[C@@H](C)/C=C/[C@@H](C)[C@H]1CC[C@H]2/C(=C/C=C3\C[C@@H](O)CC[C@@H]3C)CCC[C@]12C`, the max response was 8.4%. In the case of `OCC1(CO)COC(C(Cl)(Cl)Cl)OC1`, the max response is reported as 16.6%. With `C[C@@](Cc1ccc(O)c(O)c1)(NN)C(=O)O` the max response was 2.59%. Work on `Cn1nnnc1SCC1=C(C(=O)O)N2C(=O)[C@@H](NC(=O)[C@H](O)c3ccccc3)[C@H]2SC1` yielded a max response of 8.48%. In the case of `FC(F)(F)COCC(F)(F)F`, the max response is reported as -9.66%. Work on `CCCCC/C=C\C/C=C\C/C=C\CCCCC(=O)O` yielded a max response of -2.17%. Compound `CO` has a max response of 17.7%. `CC1CCCC(C)N1NC(=O)c1ccc(Cl)c(S(N)(=O)=O)c1` (stereo not given) showed a max response of 1.28%. Work on `CC[C@H]1NC(=O)[C@@H](NC(=O)c2ncccc2O)[C@@H](C)OC(=O)[C@H](c2ccccc2)NC(=O)[C@@H]2CC(=O)CCN2C(=O)[C@H](Cc2ccccc2)N(C)C(=O)[C@@H]2CCCN2C1=O` yielded a max response of 2%. `CN(C)CCC(O)(c1ccccc1)c1ccccc1Cl` (stereo not given) gave a max response of 3.32%. `NCC(O)CC(=O)O` (stereo not given) gave a max response of 3.49%. `CC(=O)O[C@@H]1CC2CCC1(C)C2(C)C` (stereo not given in full) was tested, and the max response was -0.31%. With `O=C(NCCNCC(O)COc1ccc(O)cc1)N1CCOCC1` (stereo not given) the max response was 1.66%. `CS(=O)(=O)c1ccc([C@@H](O)[C@@H](COC(=O)CN)NC(=O)C(Cl)Cl)cc1` showed a max response of -15.1%. Compound `CC(C)[C@@H](N)C(=O)O` has a max response of -13.9%. In the case of `CCOC(=O)[C@@H](N)CS`, the max response is reported as -7.89%. Work on `Nc1ncnc2c1ncn2CCOCP(=O)(O)O` yielded a max response of -6.33%. `O=C(OC[C@H]1O[C@](O)(COC(=O)c2cccnc2)[C@@H](OC(=O)c2cccnc2)[C@@H]1OC(=O)c1cccnc1)c1cccnc1` showed a max response of -13.5%. `CC1=C(/C=C/C(C)=C/C=C/C(C)=C/C=C/C=C(C)/C=C/C=C(C)/C=C/C2=C(C)C[C@@H](O)CC2(C)C)C(C)(C)C[C@H](O)C1` was tested, and the max response was -5.35%. With `O=C(/C=C/c1cccc(F)c1)NC1CC1` the max response was -16.5%. For `CC(CC=O)CCCC(C)(C)O` (stereo not given), the max response was 7.65%. Compound `CC12CCC(C1)C(C)(C)C2=O` (stereo not given) has a max response of 3.69%. In the case of `CN[C@@H]1[C@@H](O)[C@@H](O[C@@H]2[C@@H](O)[C@H](OC3OC(CN)=CCC3N)[C@@H](N)C[C@H]2N)OC[C@]1(C)O` (stereo not given in full), the max response is reported as -18.5%. `CN=C1C=CC(=C(c2ccc(N(C)C)cc2)c2ccc(N(C)C)cc2)C=C1` was tested, and the Potency was 7.31 µM (active). `CCC(O)c1ccccc1` (stereo not given) was tested, and the max response was 7.91%.
